These results are taken from PubChem BioAssay.

A word on the inhibition: it is the drop in the measured response relative to a control, in per cent.

Experiment [1] can be described thus: growth inhibition, single agents and combos, LFS_MB_1R, cell-based, cisplatin or BGB combos, synergistic combos for chromothripsis tumors (AID 1671452).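 Note: cells exposed for 96 hours before readout.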 The following applies: LFS_MB_1R medulloblastoma cells, stronger effect = higher value.
The nature of experiment [2]: growth inhibition, single agents and combos, CRL2098, cell-based, BGB or cisplatin IC20 combos, synergistic combos for chromothripsis tumors (AID 1671454).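 Note: cells exposed for 96 h before readout; 0% = vehicle DMSO and 100% = killing by high DMSO.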 The following applies: CRL2098 osteosarcoma cells, drug combinations, stronger effect = higher value.
Experiment [3] is described as follows: growth inhibition, single agents and combos, HD-MB03, cell-based, BGB or cisplatin IC20 combos, synergistic combos for chromothripsis tumors (AID 1671455; in the data active = inhibition above about 83%;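 note: 0% = vehicle DMSO and 100% = high DMSO as cytotoxic control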). The settings on record: HD-MB03 medulloblastoma cells, stronger effect = higher value.
Experiment [4] can be described thus: growth inhibition, single agents and combos, UWB1.289, cell-based, BGB or cisplatin combos, synergistic combos for chromothripsis tumors (AID 1671456).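 Note: cells exposed to compound for four days; 0% = vehicle DMSO and 100% = killing by high DMSO.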 The settings on record: UWB1.289 ovarian carcinoma cells, stronger effect = higher value.
A short description of experiment [5]: growth inhibition, single agents and combos, LFS_MB_2R, cell-based, cisplatin combos, synergistic combos for chromothripsis tumors (AID 1671457).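 Note: cells exposed to compound for four days before readout.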 The following applies: LFS_MB_2R medulloblastoma cells, stronger effect = higher value.
The nature of experiment [6]: UWB1.289_BRCA1 ovarian cancer growth, cell-based, BGB or cisplatin combinations (AID 1671459). The following applies: UWB1.289 BRCA1 ovarian carcinoma, drug combinations, stronger effect = higher value.
Experiment [7] can be described thus: drug combination toxicity in non-malignant astrocytes – cell-based, BGB or cisplatin IC20 combos, cytotoxicity control for chromothriptic childhood tumor combination screen (AID 1671460).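 Note: cells exposed to compounds for 96 hours before viability readout; 0% = vehicle and 100% = killing control.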 The settings on record: Human astrocytes, viability inhibition, drug combinations, at 0.5 µM, stronger effect = higher value.
Experiment [8] can be described thus: blockers of polyQ-driven CASP3 activation – cell-based (AID 1583). The settings on record: polyglutamine-induced caspase-3 activation, cell assay; stronger effect = higher value;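 tested at 10 µM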.
Experiment [9] is described as follows: yeast 75Q aggregation reduction – 75Q-TubU reporter (AID 1593). The following applies: Yeast 75Q polyglutamine aggregation reporter.
Experiment [10] in a line: restoration of touch response, mutant HTT neurons – whole organism, C. elegans mechanosensory neurons, N-terminal huntingtin (AID 1599). The following applies: C. elegans polyQ-huntingtin mechanosensory neurons, stronger effect = higher value.
The nature of experiment [11]: blockers of cytochrome c efflux from mitochondria – biochemical, purified mitochondria (AID 1603).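 Note: mouse liver mitochondria challenged with calcium chloride; signal normalized to the plate average as 100%.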 The settings on record: stronger effect = lower value.
Experiment [12] in a line: polyglutamine aggregate formation blockers (AID 1604). The settings on record: polyglutamine-induced protein aggregation inhibition assay; stronger effect = higher value; tested at 2.5 µM.
The nature of experiment [13]: glutamate transport activators, MN-1 cells, MN-1 cell line (AID 1612).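 Note: tested at 1 µM final; 0% = mean of DMSO vehicle wells on each plate; positive means more glutamate uptake than control and negative means less.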 The following applies: MN-1 motor neuron cells, stronger effect = higher value.
Experiment [14] in a line: GFP-Q80 aggregate reduction, neuronal-like cells, cell-based, NGF-treated PC12, GFPQ80 (AID 1614).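 Note: lower means fewer inclusions and 0 means no inclusions at all.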 The following applies: PC12 NGF-treated GFP-polyQ80 inclusion reduction.
A short description of experiment [15]: 75Q-TubH aggregate inhibition, S. cerevisiae, yeast (AID 1616). The settings on record: S. cerevisiae 75Q-TubH polyglutamine aggregation suppression; stronger effect = higher value.
Experiment [16] can be described thus: chitosan synthesis blockers in C. neoformans – flow cytometry, Cibacron Brilliant Red staining (AID 1347148; call rule not given here;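 note: compound exposure lasted three days at 37 degrees C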). The settings on record: Cryptococcus neoformans chitosan, stronger effect = lower value; at 10 µM unless noted.
Experiment [17] has as its target ATP-dependent translocase ABCB1 (Homo sapiens) (UniProt P08183). As to the kind of experiment: P-glycoprotein substrate transport blockade – cell-based (AID 377; in the data active = fluorescence slope change above about 50%). The settings on record: MDR1-expressing cells, fluorescent substrate accumulation slope; stronger effect = higher value; concentration not given here.
Experiment [18] is described as follows: signal quenchers or enhancers, Cy5 substrate/SSB – biochemical, NIH Clinical Collection, E. coli SSB, artefact control for HCV NS3 helicase inhibitor project (AID 743268; call rule not given here). The settings on record: Cy5-oligo bound E. coli SSB, fluorescence interference.
Experiment [19] has as its system Hepatitis C virus NS3 helicase. The experiment in a line: blockers of NS3h binding to DNA – biochemical, fluorescence polarization, NIH Clinical Collection, primary screen (AID 743270; call rule not given here). The settings on record: NS3 helicase binding to Cy5-dT15 DNA, stronger effect = higher value, concentration not given here. On the technique in general: Fluorescence polarisation rises when a labelled molecule tumbles more slowly, as on binding a larger partner.

Experiment [20] has as its target Single-stranded DNA-binding protein (Escherichia coli (strain K12)) (UniProt P0AGE0). The experiment in a line: SSB-ssDNA binding inhibitors – biochemical, fluorescence polarization, NIH Clinical Collection, counter-screen for HCV NS3 helicase inhibitor project (AID 743271; in the data active = inhibition above about 28%). The following applies: E. coli SSB-DNA binding, stronger effect = higher value, concentration not given here.

The mark [21] stands for this setting: measured here: combination with BGB IC40, at 0.05 µM.
Setting [22] is: measured here: combination with cisplatin, at 0.5 µM.
Where [23] appears, read: measured here: combination with cisplatin, at 5 µM.
Where [24] appears, read: measured here: combination with BGB at IC20, at 0.5 µM.
[25] abbreviates: measured here: combination with cisplatin at IC20, at 0.5 µM.
[26] abbreviates: measured here: combo with BGB at IC20, at 0.5 µM.
Where [27] appears, read: measured here: combo with cisplatin at IC20, at 0.5 µM.
[28] abbreviates: measured here: inhibition with BGB combination, at 0.05 µM.
[29] abbreviates: measured here: inhibition with cisplatin combination, at 0.05 µM.
The mark [30] stands for this setting: BGB combination, concentration series, at 5 µM.
[31] abbreviates: cisplatin combination, concentration series, at 5 µM.
The mark [32] stands for this setting: measured here: combo with BGB IC20.
[33] abbreviates: measured here: combo with cisplatin IC20.

SMILES strings stand for the structures. Values joined by “and” are separate entries in the source; they are usually repeats but may differ in a detail not shown here. Equal entries are not always repeated. Records with an inconclusive call do not appear. For part of these data: Measured potencies and affinities stand elsewhere. Active and inactive are the calls of the source. Cut-off read from the data, not from the text of the source, unless noted: active = inhibition above about 80%; inactive = the rest. Where a SMILES comes first, the peptide text is derived from it. [ ]: non-standard residue; d: D form. The star is where a group is joined. Sta = CC(C)C[C@H](N)[C@@H](O)CC(=O)O; Isovaleryl = CC(C)CC(=O)*

Sequence of ATP-dependent translocase ABCB1 (Homo sapiens) (P08183 whole entry, looked up): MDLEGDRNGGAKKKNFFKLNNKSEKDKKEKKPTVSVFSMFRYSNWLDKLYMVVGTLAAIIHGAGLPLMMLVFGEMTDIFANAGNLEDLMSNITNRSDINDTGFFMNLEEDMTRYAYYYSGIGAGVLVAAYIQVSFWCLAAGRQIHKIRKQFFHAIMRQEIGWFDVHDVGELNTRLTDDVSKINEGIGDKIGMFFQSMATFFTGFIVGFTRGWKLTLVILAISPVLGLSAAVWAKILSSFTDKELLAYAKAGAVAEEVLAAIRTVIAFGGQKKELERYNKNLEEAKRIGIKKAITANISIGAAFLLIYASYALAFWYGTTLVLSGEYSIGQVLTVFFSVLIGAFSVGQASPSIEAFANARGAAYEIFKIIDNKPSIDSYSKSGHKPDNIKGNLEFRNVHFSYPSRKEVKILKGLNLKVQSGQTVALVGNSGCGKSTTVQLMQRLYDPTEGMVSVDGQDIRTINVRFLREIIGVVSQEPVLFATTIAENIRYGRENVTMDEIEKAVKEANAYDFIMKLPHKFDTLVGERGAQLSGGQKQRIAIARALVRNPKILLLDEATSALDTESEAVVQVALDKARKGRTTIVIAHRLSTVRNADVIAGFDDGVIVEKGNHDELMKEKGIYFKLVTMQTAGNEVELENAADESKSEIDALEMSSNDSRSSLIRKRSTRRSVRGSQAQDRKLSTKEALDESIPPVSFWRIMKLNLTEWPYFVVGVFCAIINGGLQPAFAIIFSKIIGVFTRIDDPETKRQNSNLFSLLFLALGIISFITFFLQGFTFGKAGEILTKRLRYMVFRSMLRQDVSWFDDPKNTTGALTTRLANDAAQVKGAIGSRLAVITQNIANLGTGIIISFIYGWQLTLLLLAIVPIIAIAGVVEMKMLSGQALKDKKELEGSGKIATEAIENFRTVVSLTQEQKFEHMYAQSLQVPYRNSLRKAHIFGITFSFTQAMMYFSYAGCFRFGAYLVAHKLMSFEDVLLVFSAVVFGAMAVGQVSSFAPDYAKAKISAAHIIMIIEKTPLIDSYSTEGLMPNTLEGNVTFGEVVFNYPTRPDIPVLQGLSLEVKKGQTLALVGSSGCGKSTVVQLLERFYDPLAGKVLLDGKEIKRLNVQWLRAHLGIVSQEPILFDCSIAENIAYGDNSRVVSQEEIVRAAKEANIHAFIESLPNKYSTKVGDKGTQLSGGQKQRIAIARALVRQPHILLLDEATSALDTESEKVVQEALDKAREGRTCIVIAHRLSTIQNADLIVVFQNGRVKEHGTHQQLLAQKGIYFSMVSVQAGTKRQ

Consider `Nc1nc(Cl)nc2c1ncn2[C@@H]1O[C@H](CO)[C@@H](O)[C@@H]1F`, for which the inhibition was -12.4% (inactive) and -0.15% (inactive) in experiment [1] (at 0.5 µM); -16.1% and -38.3% in [1] (setting [21]); 76.7% and 60.5% in [1] (setting [22]); 89.1% and 86.1% in experiment [1] (setting [23]); 79.4% (inactive) and 75.9% (inactive) in experiment [2] (at 0.5 µM); 67.5% and 66% in [2] (setting [24]). Also, the inhibition was 88.5% and 80.9% in experiment [2] (setting [25]); 92.5% (active) and 92.1% (active) in experiment [3] (at 0.5 µM); 86.9% and 84.3% in experiment [3] (setting [26]); 96.9% and 97.4% in experiment [3] (setting [27]); 42.4% (inactive) and 38.2% (inactive) in experiment [4] (at 0.5 µM); -20.1% and -11.3% in experiment [4] (setting [28]). Moreover, the inhibition is -17.8% and -24.8% in [4] (setting [29]); 9.11% (inactive) and 33.6% (inactive) in experiment [5] (at 0.5 µM); 55% and 57.2% in experiment [5] (setting [22]); 80.6% and 87.7% in [5] (setting [23]); 76.8% and 56.9% in experiment [6] (setting [30]); 50.9% (inactive) and 49.8% (inactive) in experiment [6] (at 0.5 µM). In addition, the inhibition in experiment [6] (setting [31]) is 99% and 94.5%; in experiment [7], 68.3% (inactive) and 72.7% (inactive); in [7] (setting [32]), 68.2% and 76%; in experiment [7] (setting [33]), 58.4% and 59.2%.

Turning to `CC(=O)OCC(=O)[C@@]1(O)CCC2C3CCC4=CC(=O)CC[C@]4(C)C3[C@@H](O)C[C@@]21C` (some centres undefined), the inhibition in experiment [8] is 6.86%. Further, the score in experiment [9] is 1.36. Also, in experiment [10], the rescue above control was -8.68. Moreover, the cytochrome c release ratio in experiment [11] came to 1.12. Moreover, the inhibition of aggregation in experiment [12] worked out at 66.2%. Moreover, in experiment [13], the glutamate uptake change is 16.2%. For the same compound, the inclusion score in [14] was determined as 2. In experiment [15], this compound registered an aggregation suppression score of 0.966.

In the case of `CC1=C(/C=C/C(C)=C/C=C/C(C)=C/C(=O)Nc2ccc(O)cc2)C(C)(C)CCC1`, the fold fluorescence in experiment [16] was 6.05 (inactive).

Regarding `CN(C)C/C=C(/c1ccc(Br)cc1)c1cccnc1`, the fluorescence slope change in [17] is 159% (active).

Regarding `FC(F)(F)c1ccccc1-n1ccnc1`, in [16], the fold fluorescence was 8.97 [at 235.7 µM] (inactive).

As for `CC#C[C@]1(O)CC[C@H]2[C@@H]3CCC4=CC(=O)CCC4=C3[C@@H](c3ccc(N(C)C)cc3)C[C@@]21C`, the fluorescence slope change in experiment [17] is 142% (active). Moreover, the fluorescence ratio in experiment [18] is 0.97 (inactive). For the same compound, the inhibition is 2.4% (inactive) in experiment [19] and -1.18% (inactive) in experiment [20].

Take `C[C@@H](CN1CC(=O)NC(=O)C1)N1CC(=O)NC(=O)C1`: the inhibition is -13.2% (inactive) in experiment [1] (at 0.5 µM); -25.5% in experiment [1] (setting [21]); -32.2% in experiment [1] (setting [22]); -35.9% in [1] (setting [23]); -49.6% (inactive) in experiment [2] (at 0.5 µM); -22.2% in experiment [2] (setting [24]). Moreover, the inhibition in experiment [2] (setting [25]) is -110%; in [3] (at 0.5 µM) it was -16.4% (inactive); in experiment [3] (setting [26]), -23.7%; in experiment [3] (setting [27]) it was -12.8%; in [4] (at 0.5 µM) it was -10.9% (inactive); in experiment [4] (setting [28]), -2.15%. In addition, the inhibition in [4] (setting [29]) is -21.4%; in experiment [5] (at 0.5 µM), -10.5% (inactive); in [5] (setting [22]), -11.4%; in [5] (setting [23]), -5.98%; in experiment [6] (setting [30]), -10.8%; in experiment [6] (at 0.5 µM), -7.98% (inactive). For the same compound, the inhibition is -4.24% in [6] (setting [31]), 0.89% (inactive) in experiment [7], -5.32% in experiment [7] (setting [32]) and 12.3% in experiment [7] (setting [33]).

Consider `CCCCCOC(=O)Nc1nc(=O)n([C@@H]2O[C@H](C)[C@@H](O)[C@H]2O)cc1F`, for which the inhibition in experiment [1] (at 0.5 µM) was -36.3% (inactive) and -17.9% (inactive); in experiment [1] (setting [21]), -77.2% and -11.6%; in [1] (setting [22]), -36.7% and -43%; in experiment [1] (setting [23]), -42.5% and -67.7%; in [2] (at 0.5 µM), -110% (inactive) and -37.4% (inactive); in experiment [2] (setting [24]) it was -124% and -32.3%. Also, the inhibition in experiment [2] (setting [25]) was -103% and -72.6%; in experiment [3] (at 0.5 µM), -17.2% (inactive) and -2.76% (inactive); in experiment [3] (setting [26]), -8.55% and -7.81%; in experiment [3] (setting [27]) it was -34.6% and 2.4%; in experiment [4] (at 0.5 µM) it was -11.5% (inactive) and 9.77% (inactive); in experiment [4] (setting [28]), -37.1% and -7.89%. Further, the inhibition in experiment [4] (setting [29]) is -5.98% and 11.7%; in [5] (at 0.5 µM), -21.1% (inactive) and -14.8% (inactive); in [5] (setting [22]), -19.7% and -16.3%; in [5] (setting [23]), -95.1% and -10.2%; in experiment [6] (setting [30]) it was -26.2% and 5.45%; in experiment [6] (at 0.5 µM), -11.8% (inactive) and 4.86% (inactive). Moreover, the inhibition in experiment [6] (setting [31]) was -6.41% and 4.95%; in experiment [7], -8.94% (inactive) and 6.03% (inactive); in experiment [7] (setting [32]), -11% and -1.61%; in experiment [7] (setting [33]), -23.1% and 9.49%.

Turning to `CCCCCCCCCCCCCCCC(=O)NCCO`, the fold fluorescence in [16] was 4.46 (inactive).

Regarding `CC(C)CC(=O)N[C@H](C(=O)N[C@H](C(=O)N[C@@H](CC(C)C)[C@@H](O)CC(=O)N[C@@H](C)C(=O)N[C@@H](CC(C)C)[C@@H](O)CC(=O)O)C(C)C)C(C)C` (Isovaleryl-VV[Sta]A[Sta]-OH), the fold fluorescence in experiment [16] is 4.93 [at 72.9 µM] (inactive).

`NS(=O)(=O)c1cc(Cl)c(Cl)c(S(N)(=O)=O)c1`: in experiment [17], the fluorescence slope change is 82.9% (active).
